High-throughput results deposited in PubChem BioAssay by Sanford-Burnham Center for Chemical Genomics.
Many of the other results were omitted from the sample, so hits are more common in it than they were.
DUSP3 inh = VHR1 (DUSP3) phosphatase inhibition | P51452 | recombinant VHR phosphatase, colorimetric substrate read-out | inhibition, % at 20 µM | hit rate 0.7% among 50,000; in the data active = inhibition above about 60%
Target sequence (P51452 whole entry, looked up): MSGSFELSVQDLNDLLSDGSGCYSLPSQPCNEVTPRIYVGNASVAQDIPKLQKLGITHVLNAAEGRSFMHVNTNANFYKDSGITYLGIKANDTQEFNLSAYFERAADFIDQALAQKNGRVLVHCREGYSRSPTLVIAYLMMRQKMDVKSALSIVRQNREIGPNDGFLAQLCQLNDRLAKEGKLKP
Numbers without * were called inactive.

Screening Cc1ccc(C2Nc3ccc(C(=O)c4ccccc4)cc3NC3=C2C(=O)CC(C)(C)C3)o1 (centres undefined) returned DUSP3 inh -5.
For O=C(Nc1c(F)c(F)c(F)c(F)c1F)c1ccco1 the results were DUSP3 inh -4.
`CCOc1ccc(C2Nc3ccccc3NC3=C2C(=O)CC(c2ccc(OC)cc2)C3)cc1` (centres undefined) gave DUSP3 inh -5.
For O=C1NC(=O)N(c2ccc(Cl)cc2)C(=O)/C1=C\c1ccc(-c2ccc([N+](=O)[O-])cc2)o1 the results were DUSP3 inh -16.
Screening Nc1ccc(C2=Nc3cccc4cccc(c34)N2)cc1 returned DUSP3 inh 85*.
`Cc1cccc2c1[nH]c1nc(N/N=C\c3ccc(-c4ccccc4Cl)o3)nnc12` gave DUSP3 inh -24.
`Cc1ccc(-n2cc(C=C3C(=O)NC(=O)NC3=O)cn2)cc1C` gave DUSP3 inh 105*.
For CC1=C(C)CC2C(=O)N(c3ccc(-c4ccc([N+](=O)[O-])cc4)cc3)C(=O)C2C1 (centres undefined) the results were DUSP3 inh -16.
`CCOc1ccc(N2C(=O)/C(=C/c3ccc(C)o3)C(=O)NC2=S)cc1` gave DUSP3 inh 23.
C=CCN1C(=O)/C(=C\c2ccc(-c3ccccc3[N+](=O)[O-])o2)C(=O)NC1=S was read as DUSP3 inh 88*.
For COc1cc(NC(=O)c2cc(-c3cccs3)nc3ccccc23)c(OC)cc1Cl the results were DUSP3 inh 4.
Screening Cn1c(-c2nc3ccccc3n2C)nc2ccccc21 returned DUSP3 inh -7.
For Cc1nc2cc(-c3cccc(F)c3)nn2c(C)c1Cl the results were DUSP3 inh -12.
O=C(N/N=C/c1ccccc1[N+](=O)[O-])C(=O)Nc1cccc2ccccc12 was read as DUSP3 inh -27.
`C=CCN1C(=O)NC(=O)/C(=C\c2ccc(OCc3ccc(Cl)cc3)c(OC)c2)C1=O` gave DUSP3 inh -32.
CCOc1ccc2nc(SCC(=O)NCC(=O)c3ccccc3)sc2c1 was read as DUSP3 inh -8.
CCOc1ccccc1CN(CCc1ccc2c(c1)OCO2)Cc1ccc(F)c(F)c1 was read as DUSP3 inh -8.
Cc1cc(=O)[nH]c(SCC(=O)c2ccc(Br)cc2)c1C#N was read as DUSP3 inh 4.
Screening COc1cccc(/C=C2/C(=O)NC(=O)N(c3cccc(C)c3)C2=O)c1O returned DUSP3 inh 107*.
`CCc1cc(C)nc2cc(-c3ccccc3)nn12` gave DUSP3 inh -14.
O=C(Nc1cccc(-c2cn3ccccc3n2)c1)c1cccc(Br)c1 was read as DUSP3 inh -10.
Cc1ccc(/C=C2\SC(=S)N(CC(=O)O)C2=O)o1 was read as DUSP3 inh 27.
COc1ccccc1C/C(N)=N/OC(=O)c1ccco1 was read as DUSP3 inh 96*.
COC(=O)c1c(NC(=O)c2ccc(OCC(C)C)cc2)sc2c1CCC2 was read as DUSP3 inh 7.
Screening Cc1nc(N)sc1-c1csc(Nc2ccc(S(N)(=O)=O)cc2)n1 returned DUSP3 inh 26.
COc1cccc(C(=O)Nc2ccc(-c3cc4ccccc4oc3=O)cc2)c1 was read as DUSP3 inh 13.
Screening COC(=O)CN(c1cccc(C(F)(F)F)c1)S(C)(=O)=O returned DUSP3 inh 9.
Screening Cc1ccc2oc(C(F)F)cc(=O)c2c1 returned DUSP3 inh 24.
`Cc1cc(OCC(=O)Nc2nc(-c3ccccc3)cs2)ccc1Cl` gave DUSP3 inh 82*.
For COC(=O)C1=C(C)N(c2ccccc2)C(=S)NC1c1ccc(OC)cc1 (centres undefined) the results were DUSP3 inh 16.
For Cc1ccc(-c2csc(Nc3ccc(O)cc3)n2)c(C)c1 the results were DUSP3 inh 56.
Cc1ccc([N+](=O)[O-])cc1-c1ccc(/C=C2/C(=O)NC(=O)N(c3ccccc3)C2=O)o1 was read as DUSP3 inh 43.
`CCCC(=O)Nc1ccc(NC(=O)c2ccco2)cc1` gave DUSP3 inh 26.
For Cc1cc2c(nc3s/c(=C/c4ccccc4)c(=O)n32)c(Br)c1C the results were DUSP3 inh 99*.
CCNC(=O)c1ccc(Cl)cc1Cl was read as DUSP3 inh 0.
Screening Cc1ccc(-c2csc(N)c2C(=O)OC(C)C)cc1C returned DUSP3 inh 84*.
`O=C1NC(=S)N(c2ccccc2)C(=O)/C1=C/c1ccc(-c2ccc(Cl)c(C(=O)O)c2)o1` gave DUSP3 inh 45.
For Cc1nc(C)c(-c2csc(Nc3ccc(O)cc3)n2)s1 the results were DUSP3 inh 68.
For COc1ccccc1CNC(=O)CC1S/C(=N\N=C\c2ccccc2)NC1=O (centres undefined) the results were DUSP3 inh -21.
For Cc1ccc(N(CN2C(=O)c3ccccc3C2=O)C(=O)c2ccccc2)cc1 the results were DUSP3 inh 10.
Cc1ccc(NC(=S)NC(=O)c2ccco2)cc1C was read as DUSP3 inh -9.
Cn1ccnc1SCC(=O)N1c2ccccc2-c2c(ssc2=S)C1(C)C was read as DUSP3 inh 37.
Screening O=C(Nc1ccccc1)C1C2/C=C\CCCCC21 (centres undefined) returned DUSP3 inh 100*.
For Cc1cccc(OCc2nnc(NC(=O)Nc3ccccc3)s2)c1 the results were DUSP3 inh 0.
For O=C(/C=C/c1ccco1)NCCCCNC(=O)/C=C/c1ccco1 the results were DUSP3 inh 26.
For O=C1NC(=O)N(c2ccc(Cl)cc2)C(=O)/C1=C/c1ccc(F)cc1 the results were DUSP3 inh -15.
For CCOC(=O)C1=CN(c2ccc(C)c(C)c2)C=C(C(=O)OCC)C1c1ccsc1 the results were DUSP3 inh -6.
CCCn1c(/C=C(/OC(=O)c2ccccc2)c2ccccc2)nc2ccccc21 was read as DUSP3 inh -14.
Screening O=C(c1cccc([N+](=O)[O-])c1)c1ccc2c(c1)C(=O)N(N1C(=O)c3ccccc3C1=O)C2=O returned DUSP3 inh 0.
For CC(=O)Nc1nonc1-c1nc2ccccc2n1Cc1ccccc1 the results were DUSP3 inh -2.
Cc1ccc(S(=O)(=O)/N=C2\C=CC(=O)C=C2Cl)cc1 was read as DUSP3 inh 60.
For COC(=O)c1c(N)sc(C)c1-c1cc(C)ccc1C the results were DUSP3 inh 7.
`CC(C)c1ccc(/C=C2\SC(=S)NC2=O)cc1` gave DUSP3 inh -15.
`O=C1NC(=S)N(c2ccc(Br)cc2)C(=O)/C1=C/c1ccc(-c2ccc(C(=O)O)cc2)o1` gave DUSP3 inh 78*.
`CCCC1=NN2C(=N)/C(=C/c3cc(OC)ccc3OC)C(=O)N=C2S1` gave DUSP3 inh 112*.
`Cc1c(C(=O)Nc2ccc(-c3nc4cc(Cl)ccc4o3)cc2)cccc1[N+](=O)[O-]` gave DUSP3 inh 2.
Screening O=C1CC(c2ccc3c(c2)OCO3)CC2=C1C(c1ccc(-c3ccccc3)cc1)Nc1ccccc1N2 (centres undefined) returned DUSP3 inh 115*.
For Nc1cccc(C2=Nc3cccc4cccc(c34)N2)c1 the results were DUSP3 inh 85*.
For O=C1/C(=C/c2cc(Cl)cc(Cl)c2O)SC(=S)N1Cc1ccccc1 the results were DUSP3 inh 14.
`O=[N+]([O-])c1ccc(OC(CNS(=O)(=O)c2ccc(Cl)cc2)c2ccccc2)cc1` (centres undefined) gave DUSP3 inh -3.
For Cc1ccc(OCC(=O)N2CCN(c3ccc([N+](=O)[O-])cc3)CC2)cc1 the results were DUSP3 inh 0.
